# From PubChem BioAssay
# Records with an inconclusive call do not appear. Calls of active or inactive are those of the source.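 The calls were made as follows, unless noted: active = normalized viability below 100% at a tested concentration; inactive = the rest.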
# Experiments:
# [1] = growth inhibition of DIPG glioma cells, dose response, cell-based, SU-DIPG-XVII, MIPE5.0, CellTiter-Glo, qHTS (AID 1347060; cut-off not given, nearly all actives have AC50 up to about 26 µM;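 as to AC50: cells exposed to compound for 48 hours before viability readout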); conditions: SU-DIPG-XVII viability, CellTiter-Glo ATP luminescence
# [2] = growth inhibition of DIPG glioma cells, dose response, cell-based, JHH-DIPG-1, MIPE4.0, CellTiter-Glo, qHTS (AID 1347062; cut-off not given, nearly all actives have AC50 up to about 27 µM;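 as to AC50: cells exposed to compound for two days before readout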); conditions: JHH-DIPG-1 viability, CellTiter-Glo ATP luminescence
# [3] = growth inhibition of DIPG glioma cells, dose response, cell-based, SU-DIPG-IV, MIPE4.0, CellTiter-Glo, qHTS (AID 1347063; cut-off not given, nearly all actives have AC50 up to about 30 µM;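 also: compound exposure lasted 48 hours before the viability readout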); conditions: SU-DIPG-IV viability, CellTiter-Glo ATP luminescence
# [4] = viability loss in pontine glioma line – cell-based, SU-DIPG-XXV, MIPE5.0, CellTiter-Glo, qHTS, dose response (AID 1347065; cut-off not given, nearly all actives have AC50 up to about 26 µM;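 also: cells exposed to compound for 48 hours before ATP readout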); conditions: CellTiter-Glo ATP luminescence
# [5] = SU-DIPG-VI glioma cell viability, MIPE4.0 library, CellTiter-Glo luminescence, qHTS (AID 1347066; cut-off not given, nearly all actives have AC50 up to about 30 µM;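 also: cells exposed to compound for 48 hours before readout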); conditions: CellTiter-Glo ATP luminescence
# [6] = JHH-DIPG-1 glioma cell viability, MIPE5.0 library, CellTiter-Glo luminescence, qHTS (AID 1347067; cut-off not given, nearly all actives have AC50 up to about 26 µM;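 also: cells exposed to compound for 48 hours before readout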); conditions: JHH-DIPG-1 glioma viability, CellTiter-Glo ATP luminescence
# [7] = SU-DIPG-XXV glioma cell viability, MIPE5.0 library, qHTS (AID 1347068; cut-off not given, nearly all actives have IC50 up to about 30 µM;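 as to IC50: cells exposed to compound for 48 hours before viability readout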)
# [8] = sensitizers of A549 cells to miR-34 induction, primary screen, imaging, A549 dox-inducible miR-34, nuclei and caspase counts (AID 1347080;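 active = compounds whose cell count with miR-34 switched on is under 0.7 times the count with it off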); conditions: A549 miR-34 inducible, Hoechst nuclei count, 48 h
# [9] = modifiers of HSF1 nuclear foci, imaging, Selleck Cancer Library (AID 1347162; in the data active = plate-normalised HSF1 focus index below about 0.46); conditions: human cells, at 10 µM; SSMD: measured here: HSF1 foci SSMD mean; cell count: measured here: cell number; plate-normalised HSF1 focus index: stronger effect = lower value
# [10] = survival rescue of mitochondrial mutant cells in low glucose, primary screen, MELAS cybrids, Rieske KO mouse fibroblasts, CellTiter-Glo (AID 1508586;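 active = mean z-score across replicates of 1.96 or higher in either the MELAS or the Rieske mutant cell line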;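 also: z relative to plate mean and SD of compound and empty wells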)
# [11] = ovarian cancer cell viability with rucaparib, profiling panel, oncology-focused library, rucaparib conditional (AID 1508598); conditions: patient-derived ovarian cancer cells, CellTiter-Glo viability, 144 h, stronger effect = lower value
# [12] = LFS_MB_P medulloblastoma growth inhibition, cell-based, chromothripsis tumors, cisplatin or BGB combos (AID 1671449; in the data active = inhibition above about 80%;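 also: cells exposed for 96 hours; 0% = vehicle DMSO and 100% = killing by high DMSO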); conditions: LFS_MB_P medulloblastoma cells
# [13] = HDN33 neuroblastoma growth inhibition, cell-based, chromothripsis tumors, cisplatin or BGB combos (AID 1671450; in the data active = inhibition above about 80%;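 also: cells exposed to compound for four days; 0% = vehicle DMSO and 100% = cell killing by high DMSO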); conditions: HDN33 neuroblastoma cells, stronger effect = higher value
# [14] = ICB984 medulloblastoma cell growth inhibition, synergistic combos for chromothripsis tumors, cisplatin or BGB combos (AID 1671451; call rule not given here;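 also: cells exposed for 96 hours before readout; 0% = vehicle DMSO and 100% = killing by high DMSO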); conditions: ICB984 medulloblastoma cells, drug combinations, stronger effect = higher value
# [15] = HTB85 osteosarcoma cell growth inhibition, synergistic combos for chromothripsis tumors, BGB or cisplatin IC20 combos (AID 1671453; in the data active = inhibition above about 80%;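 also: cells exposed for 96 hours before readout; 0% = vehicle DMSO and 100% = high DMSO killing control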); conditions: HTB85 osteosarcoma cells, drug combinations, stronger effect = higher value
# [16] = MDA-MB-436 breast carcinoma cell growth inhibition, synergistic combos for chromothripsis tumors, BGB or cisplatin combos (AID 1671458; call rule not given here;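 also: cells exposed for 96 hours; 0% = vehicle DMSO and 100% = killing by high DMSO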); conditions: MDA-MB-436 breast carcinoma growth inhibition, drug combinations, stronger effect = higher value
# [17] = growth inhibition of BT084 medulloblastoma cells, cell-based, ICGC_MB145, cisplatin and BGB IC40 combos (AID 1671461; in the data active = inhibition above about 80%;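 also: cells exposed to drugs for 96 hours; 0% = vehicle DMSO and 100% = high DMSO full killing control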); conditions: drug combinations, stronger effect = higher value
# [18] = growth inhibition of RCMB18 medulloblastoma cells, cell-based, cisplatin and BGB IC40 combos (AID 1671462; in the data active = inhibition above about 80%;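 also: cells exposed to compound for four days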); conditions: stronger effect = higher value
# [19] = growth inhibition of CRL1545 osteosarcoma cells, cell-based, cisplatin and BGB IC20 combos (AID 1671464; in the data active = inhibition above about 80%;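 also: cells exposed to compound for 96 hours before readout; 0% = vehicle DMSO and 100% = high DMSO killing control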); conditions: stronger effect = higher value
# [20] = stronger effect = lower value, cell number ratio, induced over uninduced
# [21] = measured here: relative caspase fold change +Dox/-Dox
# [22] = measured here: total cells with miR-34 induction, stronger effect = lower value
# [23] = measured here: total cells without miR-34 induction
# [24] = MELAS cybrid survival, CellTiter-Glo 48 h, stronger effect = higher value
# [25] = Rieske KO mouse fibroblast survival, CellTiter-Glo 72 h
# [26] = measured here: with BGB IC20 combination, at 0.5 µM
# [27] = measured here: with cisplatin IC20 combination, at 0.5 µM
smiles,measurement,setting,value
CNC(=O)c1ccc(N2C(=S)N(c3ccc(C#N)c(C(F)(F)F)c3)C(=O)C2(C)C)cc1F,outcome,[1],inactive
same,outcome,[2],inactive
same,outcome,[3],inactive
same,outcome,[4],inactive
same,outcome,[5],inactive
same,outcome,[6],inactive
same,outcome,[7],inactive
same,fold change,[8]; [20],0.873 (inactive)
same,fold change,[8]; [21],1.28
same,cell count,[8]; [22],7300
same,cell count,[8]; [23],8360
same,SSMD,[9],0.472
same,cell count,[9],6500
same,plate-normalised HSF1 focus index,[9],1.02 (inactive)
same,z-score,[10]; [24],-0.357 (inactive)
same,z-score,[10]; [25],0.602
same,viability,"[11]; at 0.000305 µM, OCI-C5x cells, with rucaparib 10 µM, 100% = cells with rucaparib alone",110% (inactive)
same,viability,"[11]; at 0.000305 µM, OCI-C5x cells, without rucaparib",85.9% (active)
same,viability,"[11]; at 0.000305 µM, OCI-P5x cells, with rucaparib 20 µM, 100% = cells with rucaparib alone",81% (active)
same,viability,"[11]; at 0.000305 µM, OCI-P5x cells, without rucaparib",76.7% (active)
same,viability,"[11]; at 0.00122 µM, OCI-C5x cells, with rucaparib 10 µM, 100% = cells with rucaparib alone",110% (inactive)
same,viability,"[11]; at 0.00122 µM, OCI-C5x cells, without rucaparib",93.5% (active)
same,viability,"[11]; at 0.00122 µM, OCI-P5x cells, with rucaparib 20 µM, 100% = cells with rucaparib alone",91.6% (active)
same,viability,"[11]; at 0.00122 µM, OCI-P5x cells, without rucaparib",82% (active)
same,viability,"[11]; at 0.00488 µM, OCI-C5x cells, with rucaparib 10 µM, 100% = cells with rucaparib alone",110% (inactive)
same,viability,"[11]; at 0.00488 µM, OCI-C5x cells, without rucaparib",91.5% (active)
same,viability,"[11]; at 0.00488 µM, OCI-P5x cells, with rucaparib 20 µM, 100% = cells with rucaparib alone",90.9% (active)
same,viability,"[11]; at 0.00488 µM, OCI-P5x cells, without rucaparib",85% (active)
same,viability,"[11]; at 0.0195 µM, OCI-C5x cells, with rucaparib 10 µM, 100% = cells with rucaparib alone",113% (inactive)
same,viability,"[11]; at 0.0195 µM, OCI-C5x cells, without rucaparib",95.6% (active)
same,viability,"[11]; at 0.0195 µM, OCI-P5x cells, with rucaparib 20 µM, 100% = cells with rucaparib alone",92.4% (active)
same,viability,"[11]; at 0.0195 µM, OCI-P5x cells, without rucaparib",87.7% (active)
same,viability,"[11]; at 0.0781 µM, OCI-C5x cells, with rucaparib 10 µM, 100% = cells with rucaparib alone",108% (inactive)
same,viability,"[11]; at 0.0781 µM, OCI-C5x cells, without rucaparib",102% (inactive)
same,viability,"[11]; at 0.0781 µM, OCI-P5x cells, with rucaparib 20 µM, 100% = cells with rucaparib alone",94.7% (active)
same,viability,"[11]; at 0.0781 µM, OCI-P5x cells, without rucaparib",85.3% (active)
same,viability,"[11]; at 0.313 µM, OCI-C5x cells, with rucaparib 10 µM, 100% = cells with rucaparib alone",108% (inactive)
same,viability,"[11]; at 0.313 µM, OCI-C5x cells, without rucaparib",96.4% (active)
same,viability,"[11]; at 0.313 µM, OCI-P5x cells, with rucaparib 20 µM, 100% = cells with rucaparib alone",102% (inactive)
same,viability,"[11]; at 0.313 µM, OCI-P5x cells, without rucaparib",94.4% (active)
same,viability,"[11]; at 1.25 µM, OCI-C5x cells, with rucaparib 10 µM, 100% = cells with rucaparib alone",117% (inactive)
same,viability,"[11]; at 1.25 µM, OCI-C5x cells, without rucaparib",104% (inactive)
same,viability,"[11]; at 1.25 µM, OCI-P5x cells, with rucaparib 20 µM, 100% = cells with rucaparib alone",102% (inactive)
same,viability,"[11]; at 1.25 µM, OCI-P5x cells, without rucaparib",95.6% (active)
same,viability,"[11]; at 5 µM, OCI-C5x cells, with rucaparib 10 µM, 100% = cells with rucaparib alone",127% (inactive)
same,viability,"[11]; at 5 µM, OCI-C5x cells, without rucaparib",108% (inactive)
same,viability,"[11]; at 5 µM, OCI-P5x cells, with rucaparib 20 µM, 100% = cells with rucaparib alone",97.6% (active)
same,viability,"[11]; at 5 µM, OCI-P5x cells, without rucaparib",93.9% (active)
CNC(=O)Nc1ccc(-c2nc(N3CC4CCC(C3)O4)c3cnn(C4CCC5(CC4)OCCO5)c3n2)cc1,AC50,[1],742 nM (active)
same,AC50,[2],1870 nM (active)
same,AC50,[3],26.4 nM (active)
same,AC50,[4],332 nM (active)
same,AC50,[6],1480 nM (active)
same,IC50,[7],1860 nM (active)
same,fold change,[8]; [20],1.12 (inactive)
same,fold change,[8]; [21],0.588
same,cell count,[8]; [22],3730
same,cell count,[8]; [23],3320
same,z-score,[10]; [24],3.93 (active)
same,z-score,[10]; [25],-1.7
Cc1ccc2nc(NCCN)c3ncc(C)n3c2c1,AC50,[1],8330 nM (active)
same,AC50,[2],2350 nM (active)
same,AC50,[3],20900 nM (active)
same,AC50,[4],8330 nM (active)
same,AC50,[6],13200 nM (active)
same,fold change,[8]; [20],1.09 (inactive)
same,fold change,[8]; [21],0.561
same,cell count,[8]; [22],6190
same,cell count,[8]; [23],5680
same,z-score,[10]; [24],-0.409 (inactive)
same,z-score,[10]; [25],-2.24
same,inhibition,"[12]; at 0.5 µM, stronger effect = higher value",11.2% (inactive)
same,inhibition,"[12]; measured here: combination with BGB IC20, at 0.005 µM",0.796%
same,inhibition,"[12]; measured here: combination with BGB IC40, at 0.005 µM",-31.1%
same,inhibition,"[12]; measured here: combination with BGB IC40, at 0.05 µM",-6.91%
same,inhibition,"[12]; measured here: combination with cisplatin, at 0.5 µM, stronger effect = higher value",74.2%
same,inhibition,"[12]; measured here: combination with cisplatin, at 5 µM, stronger effect = higher value",-17.8%
same,inhibition,"[13]; BGB combo, at 5 µM",63.5%
same,inhibition,[13]; at 0.5 µM,-5% (inactive)
same,inhibition,"[13]; cisplatin combo, at 5 µM",55.9%
same,inhibition,[13]; [26],-7.6%
same,inhibition,[13]; [27],2.54%
same,inhibition,"[13]; single agent, at 5 µM",57.3%
same,inhibition,"[14]; BGB IC20 combo, at 0.005 µM",10.7%
same,inhibition,"[14]; BGB IC40 combo, at 0.005 µM",-98.8%
same,inhibition,"[14]; BGB IC40 combo, at 0.05 µM",52.7%
same,inhibition,[14]; at 0.5 µM,-16% (inactive)
same,inhibition,"[14]; cisplatin combo, at 0.05 µM",50.8%
same,inhibition,"[14]; cisplatin combo, at 0.5 µM",-17.9%
same,inhibition,"[14]; cisplatin combo, at 5 µM",-22.2%
same,inhibition,"[14]; measured here: 5 uM single agent, at 5 µM",-10.1%
same,inhibition,[15]; at 0.5 µM,7.35% (inactive)
same,inhibition,"[15]; measured here: with BGB IC20, at 0.5 µM",19.2%
same,inhibition,"[15]; measured here: with BGB IC20, at 5 µM",98.1%
same,inhibition,"[15]; measured here: with cisplatin IC20, at 0.5 µM",-7.65%
same,inhibition,"[15]; measured here: with cisplatin IC20, at 5 µM",89.2%
same,inhibition,"[15]; single agent, at 5 µM",91.7%
same,inhibition,[16]; at 0.5 µM,-3.06% (inactive)
same,inhibition,"[16]; measured here: BGB combination, at 0.5 µM",-13.7%
same,inhibition,"[16]; measured here: BGB combination, at 5 µM",65.6%
same,inhibition,"[16]; measured here: cisplatin combination, at 0.5 µM",6.41%
same,inhibition,"[16]; measured here: cisplatin combination, at 5 µM",80.2%
same,inhibition,[17]; at 0.5 µM,4.08% (inactive)
same,inhibition,"[17]; cisplatin combination, at 0.5 µM",-3.36%
same,inhibition,"[17]; cisplatin combination, at 5 µM",46.6%
same,inhibition,"[17]; measured here: BGB IC40 combination 0.05 uM, at 0.05 µM",-4.49%
same,inhibition,"[17]; single agent, at 5 µM",32.4%
same,inhibition,[18]; at 0.5 µM,1.56% (inactive)
same,inhibition,"[18]; cisplatin combo, at 5 µM",76%
same,inhibition,"[18]; measured here: BGB IC40 combination, at 0.05 µM",1.88%
same,inhibition,"[18]; measured here: combination with cisplatin, at 0.5 µM",32.9%
same,inhibition,"[18]; single agent, at 5 µM",33.3%
same,inhibition,[19]; at 0.5 µM,-12.7% (inactive)
same,inhibition,[19]; [26],-11.3%
same,inhibition,[19]; [27],-13.3%
same,inhibition,"[19]; single agent, at 0.05 µM",-17.3%
same,inhibition,"[19]; single agent, at 5 µM",99.7%
